According to PubChem BioAssay AID1159580 (chemical genetic matrix, 2015):
Among all 5,500 compounds or so, about 2,000 (36%) were called active. Another 18% or so got no clear call; they are omitted. Some of the results follow. Values without a mark were called inactive. Rule as the data show it: active = normalized growth mostly below about 0.91 (no sharp cut-off); inconclusive = no clear call, values can overlap the other calls; inactive = mostly above about 0.92.

Experiment: chemical genetic growth profiling, strain panel (AID 1159580);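 also: tested at 20 µM; growth read once vehicle control cultures reached saturation at 30 °C; 1 = growth at the plate median or of vehicle wells; lower values mean less growth of the strain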
Conditions: S. cerevisiae deletion strains, growth OD
[1] = locus YHR030C, strain SLT2, stronger effect = lower value

For Cc1nc(N)ncc1Sc1ccccc1, the normalized growth (locus YAL013W, strain DEP1, stronger effect = lower value) was 0.995, the normalized growth (locus YBR229C, strain ROT2, stronger effect = lower value) was 0.989 and the normalized growth (locus YCL061C, strain MRC1, stronger effect = lower value) was 0.963. For the same compound, the normalized growth (locus YDL101C, strain DUN1, stronger effect = lower value) was 0.98, the normalized growth (locus YDR150W, strain NUM1, stronger effect = lower value) was 1 and the normalized growth (locus YEL061C, strain CIN8, stronger effect = lower value) was 0.977. The normalized growth (locus YGR078C, strain PAC10, stronger effect = lower value) was 0.986, the normalized growth [1] was 0.899 and the normalized growth (locus YHR087W, strain rtc3, stronger effect = lower value) was 0.996. It also gave a normalized growth (locus YJL187C, strain SWE1, stronger effect = lower value) of 0.981, a normalized growth (locus YJR043C, strain POL32, stronger effect = lower value) of 0.991 and a normalized growth (locus YJR075W, strain HOC1, stronger effect = lower value) of 0.934. For the same compound, the normalized growth (locus YLR039C, strain RIC1, stronger effect = lower value) was 0.758 (active), the normalized growth (locus YLR058C, strain SHM2 (second series), stronger effect = lower value) was 0.987 and the normalized growth (locus YLR085C, strain ARP6, stronger effect = lower value) was 1.01. The normalized growth (locus YLR262C, strain YPT6, stronger effect = lower value) was 0.822, the normalized growth (locus YML094W, strain GIM5, stronger effect = lower value) was 0.964 and the normalized growth (locus YMR219W, strain ESC1, stronger effect = lower value) was 0.99. The normalized growth (locus YMR263W, strain SAP30, stronger effect = lower value) was 0.966, the normalized growth (locus YNL153C, strain GIM3, stronger effect = lower value) was 0.961 and the normalized growth (locus YNL298W, strain CLA4 (second series), stronger effect = lower value) was 0.961. It also gave a normalized growth (locus YNL322C, strain KRE1, stronger effect = lower value) of 0.982, a normalized growth (locus YNR030W, strain Alg12, stronger effect = lower value) of 0.963 and a normalized growth (locus YOL006C, strain TOP1, stronger effect = lower value) of 0.911. It also gave a normalized growth (locus YPL055C, strain LGE1, stronger effect = lower value) of 0.928, a normalized growth (locus YPL241C, strain CIN2, stronger effect = lower value) of 1.04 and a normalized growth (locus YPR135W, strain CTF4, stronger effect = lower value) of 0.907.
For C=CCCCCCCCCCCCc1ccco1, the normalized growth (locus YAL021C, strain ccr4, stronger effect = lower value) was 0.981, the normalized growth (locus YAL026C, strain drs2, stronger effect = lower value) was 0.869 (active) and the normalized growth (locus YAL030W, strain snc1, stronger effect = lower value) was 0.939. For the same compound, the normalized growth (locus YBL061C, strain skt5, stronger effect = lower value) was 0.896 (active), the normalized growth (locus YBR009C, strain hhf1, stronger effect = lower value) was 0.659 (active) and the normalized growth (locus YBR023C, strain chs3, stronger effect = lower value) was 0.905 (active). The normalized growth (locus YBR171W, strain sec66, stronger effect = lower value) was 0.995, the normalized growth (locus YBR231C, strain swc5, stronger effect = lower value) was 0.873 (active) and the normalized growth (locus YBR279W, strain paf1, stronger effect = lower value) was 0.873 (active). For the same compound, the normalized growth (locus YCL011C, strain gbp2, stronger effect = lower value) was 0.803 (active), the normalized growth (locus YCL016C, strain dcc1, stronger effect = lower value) was 0.861 (active) and the normalized growth (locus YCL069W, strain vba3, stronger effect = lower value) was 0.848 (active). The normalized growth (locus YCR088W, strain abp1, stronger effect = lower value) was 0.916 (active), the normalized growth (locus YDL005C, strain med2, stronger effect = lower value) was 0.979 and the normalized growth (locus YDL040C, strain nat1, stronger effect = lower value) was 0.999. For the same compound, the normalized growth (locus YDR001C, strain nth1, stronger effect = lower value) was 1.01, the normalized growth (locus YDR069C, strain doa4, stronger effect = lower value) was 0.94 and the normalized growth (locus YDR137W, strain rgp1, stronger effect = lower value) was 0.629 (active). For the same compound, the normalized growth (locus YDR159W, strain sac3, stronger effect = lower value) was 0.854 (active), the normalized growth (locus YDR195W, strain ref2) was 0.939 and the normalized growth (locus YDR297W, strain sur2, stronger effect = lower value) was 0.878 (active). For the same compound, the normalized growth (locus YDR335W, strain msn5, stronger effect = lower value) was 0.84 (active), the normalized growth (locus YDR392W, strain spt3, stronger effect = lower value) was 0.0917 (active) and the normalized growth (locus YEL003W, strain gim4, stronger effect = lower value) was 0.884 (active). For the same compound, the normalized growth (locus YEL037C, strain rad23, stronger effect = lower value) was 0.995, the normalized growth (locus YEL061C, strain CIN8 (second series), stronger effect = lower value) was 0.52 (active) and the normalized growth (locus YER015W, strain faa2, stronger effect = lower value) was 0.913 (active). The normalized growth (locus YER016W, strain bim1, stronger effect = lower value) was 0.814 (active), the normalized growth (locus YER111C, strain swi4, stronger effect = lower value) was 0.975 and the normalized growth (locus YER155C, strain BEM2 (second series), stronger effect = lower value) was 0.309 (active). The normalized growth (locus YFR010W, strain ubp6, stronger effect = lower value) was 0.921, the normalized growth (locus YGL167C, strain pmr1, stronger effect = lower value) was 1.01 and the normalized growth (locus YGL173C, strain kem1, stronger effect = lower value) was 0.868 (active). The normalized growth (locus YGL227W, strain vid30, stronger effect = lower value) was 0.766 (active), the normalized growth (locus YGL240W, strain doc1, stronger effect = lower value) was 0.869 (active) and the normalized growth (locus YGL253W, strain hxk2, stronger effect = lower value) was 0.82 (active). For the same compound, the normalized growth (locus YHR013C, strain ard1, stronger effect = lower value) was 0.613 (active), the normalized growth (locus YHR027C, strain rpn1, stronger effect = lower value) was 0.937 and the normalized growth [1] was 0.87. The normalized growth (locus YHR079C, strain IRE1, stronger effect = lower value) was 0.858, the normalized growth (locus YHR142W, strain chs7, stronger effect = lower value) was 0.53 (active) and the normalized growth (locus YJL092W, strain hpr5, stronger effect = lower value) was 0.933. For the same compound, the normalized growth (locus YJL095W, strain BCK1 (second series), stronger effect = lower value) was 0.587 (active), the normalized growth (locus YJL095W, strain BCK1, stronger effect = lower value) was 0.877 (active) and the normalized growth (locus YJL115W, strain asf1, stronger effect = lower value) was 0.984. For the same compound, the normalized growth (locus YJL129C, strain trk1, stronger effect = lower value) was 0.877, the normalized growth (locus YJL154C, strain vps35, stronger effect = lower value) was 1.01 and the normalized growth (locus YJL164C, strain tpk1, stronger effect = lower value) was 0.819 (active). For the same compound, the normalized growth (locus YJL166W, strain qcr8, stronger effect = lower value) was 0.589 (active), the normalized growth (locus YJR066W, strain TOR1, stronger effect = lower value) was 0.925 and the normalized growth (locus YKL160W, strain elf1, stronger effect = lower value) was 0.732 (active). The normalized growth (locus YKR026C, strain gcn3, stronger effect = lower value) was 0.986, the normalized growth (locus YKR091W, strain srl3, stronger effect = lower value) was 0.996 and the normalized growth (locus YLL001W, strain dnm1, stronger effect = lower value) was 0.885 (active). For the same compound, the normalized growth (locus YLL026W, stronger effect = lower value) was 0.935, the normalized growth (locus YLL041C, strain sdh2, stronger effect = lower value) was 0.968 and the normalized growth (locus YLR027C, strain aat2, stronger effect = lower value) was 0.727 (active). The normalized growth (locus YLR113W, strain HOG1, stronger effect = lower value) was 0.832 (active), the normalized growth (locus YLR221C, strain rsa3, stronger effect = lower value) was 0.66 (active) and the normalized growth (locus YLR258W, strain gsy2, stronger effect = lower value) was 0.861 (active). For the same compound, the normalized growth (locus YLR262C, strain YPT6 (second series), stronger effect = lower value) was 0.582 (active), the normalized growth (locus YLR320W, strain mms22, stronger effect = lower value) was 0.621 (active) and the normalized growth (locus YLR342W, strain FKS1, stronger effect = lower value) was 0.858 (active). The normalized growth (locus YLR357W, strain rsc2, stronger effect = lower value) was 0.967, the normalized growth (locus YLR370C, strain arc18, stronger effect = lower value) was 0.966 and the normalized growth (locus YLR384C, strain iki3, stronger effect = lower value) was 0.967. The normalized growth (locus YML120C, strain ndi1, stronger effect = lower value) was 0.934, the normalized growth (locus YMR058W, strain fet3, stronger effect = lower value) was 0.692 (active) and the normalized growth (locus YMR125W, strain sto1, stronger effect = lower value) was 0.807 (active). For the same compound, the normalized growth (locus YMR129W, stronger effect = lower value) was 0.976, the normalized growth (locus YMR205C, strain PFK2, stronger effect = lower value) was 0.719 (active) and the normalized growth (locus YMR231W, strain pep5, stronger effect = lower value) was 0.997. The normalized growth (locus YNL071W, strain lat1, stronger effect = lower value) was 0.253 (active), the normalized growth (locus YNL183C, strain NPR1, stronger effect = lower value) was 0.869 and the normalized growth (locus YNL209W, strain ssb2, stronger effect = lower value) was 0.945. For the same compound, the normalized growth (locus YNL248C, strain rpa49, stronger effect = lower value) was 0.879 (active), the normalized growth (locus YNL322C, strain KRE1 (second series), stronger effect = lower value) was 0.976 and the normalized growth (locus YNR049C, strain mso1, stronger effect = lower value) was 0.994. For the same compound, the normalized growth (locus YOR001W, strain rrp6, stronger effect = lower value) was 0.954, the normalized growth (locus YOR070C, strain gyp1, stronger effect = lower value) was 0.833 (active) and the normalized growth (locus YOR080W, strain dia2, stronger effect = lower value) was 0.99. The normalized growth (locus YOR083W, strain WHI5, stronger effect = lower value) was 0.863 (active), the normalized growth (locus YOR106W, strain vam3, stronger effect = lower value) was 0.819 (active) and the normalized growth (locus YOR231W, strain MKK1, stronger effect = lower value) was 0.856 (active). The normalized growth (locus YOR265W, strain rbl2, stronger effect = lower value) was 0.976, the normalized growth (locus YOR270C, strain vph1, stronger effect = lower value) was 0.626 (active) and the normalized growth (locus YOR290C, strain snf2, stronger effect = lower value) was 0.909. For the same compound, the normalized growth (locus YPL051W, strain arl3, stronger effect = lower value) was 0.754 (active), the normalized growth (locus YPL078C, strain atp4, stronger effect = lower value) was 0.79 (active) and the normalized growth (locus YPL106C, strain sse1, stronger effect = lower value) was 0.96. For the same compound, the normalized growth (locus YPL240C, strain hsp82, stronger effect = lower value) was 0.847 (active) and the normalized growth (locus YPL256C, strain CLN2, stronger effect = lower value) was 0.856.
